# Laboratory results published in PubChem BioAssay (NCI).
# Values joined by “and” are separate entries in the source; they are usually repeats but may differ in a detail not shown here. Equal entries are not always repeated. The panel holds about 79,000 compounds, 15% with a hit somewhere; the sample as a whole holds those more often. Values without a mark were called inactive. Active and inactive are the calls of the source. No stated cut-off is given here; in the data, active means growth inhibition above about 70%; inactive means the rest.
# Legend:
# [1] = NCI Yeast Anticancer Drug Screen. Data for the rad50 strain (AID 155);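 further: 0% = growth of vehicle-only cultures of the same strain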; settings: S. cerevisiae rad50 strain growth inhibition, stronger effect = higher value
# Summary of the method: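 DNA repair mutant yeast, compound exposure, growth read-out; inhibition is taken relative to vehicle.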
# [2] = NCI Yeast Anticancer Drug Screen. Data for the mec2-1 strain (AID 157); settings: S. cerevisiae mec2-1 strain, stronger effect = higher value
# Summary of the method: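 Readout is yeast growth inhibition, normalised to vehicle-treated controls, in the mec2-1 strain exposed to compound.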
# [3] = NCI Yeast Anticancer Drug Screen. Data for the sgs1 mgt1 strain (AID 161);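 further: 0% = growth of cultures given vehicle only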; settings: S. cerevisiae sgs1 mgt1 strain, stronger effect = higher value
# Summary of the method: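 Percent growth inhibition was derived by comparing compound-exposed mutant yeast with vehicle-exposed cultures. The strain carries alterations in DNA damage repair.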
# [4] = NCI Yeast Anticancer Drug Screen. Data for the cln2 rad14 strain (AID 165);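 further: 0% = growth equal to vehicle treated cultures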; settings: S. cerevisiae cln2 rad14 strain, stronger effect = higher value
# Summary of the method: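 Relative to vehicle controls, growth inhibition of compound-treated cln2 rad14 yeast was recorded.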
# [5] = NCI Yeast Anticancer Drug Screen. Data for the bub3 strain (AID 167); settings: S. cerevisiae bub3 mutant strain, stronger effect = higher value
# Summary of the method: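 In this screen, a yeast mutant lacking normal mitotic checkpoint function is challenged with compound. Relative growth versus vehicle gives the inhibition value.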
# [6] = NCI Yeast Anticancer Drug Screen. Data for the mlh1 rad18 strain (AID 175); settings: S. cerevisiae mlh1 rad18 strain growth inhibition, stronger effect = higher value
# Summary of the method: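 Test agents were incubated with a yeast strain of defined genotype (DNA damage repair defect). Inhibition of growth was derived by comparison with vehicle-exposed cultures.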
# [7] = at 5.0 µM (retest, dose inferred, filed as 0.5)
# [8] = at 50.0 µM (retest, dose inferred, filed as 5.0)
Structure (SMILES),"growth inhibition [1, 7]","growth inhibition [1, 8]",growth inhibition ([1]; at 50.0 µM),"growth inhibition [2, 7]","growth inhibition [2, 8]",growth inhibition ([2]; at 50.0 µM),"growth inhibition [3, 7]","growth inhibition [3, 8]",growth inhibition ([3]; at 50.0 µM),"growth inhibition [4, 7]","growth inhibition [4, 8]",growth inhibition ([4]; at 50.0 µM),"growth inhibition [5, 7]","growth inhibition [5, 8]",growth inhibition ([5]; at 50.0 µM),"growth inhibition [6, 7]","growth inhibition [6, 8]",growth inhibition ([6]; at 50.0 µM)
CCNc1ncc2ccccc2c1-c1ccc(N2CCN(CCCl)CC2)cc1,15%,93% (active),97.8% (active),13%,89% (active),74% (active),11%,97% (active),98.7% (active),2%,90% (active),93.5% (active),13%,95% (active),97.2% (active),8%,97% (active),98% (active)
CCC(C)(C)c1ccc(OP(=S)(S)Oc2ccc(C(C)(C)CC)cc2)cc1,-1%,92% (active),88.5% (active),3%,96% (active),68.7%,-7%,95% (active),94.9% (active),4%,90% (active),90.7% (active),-1%,94% (active),31.5%,-4%,95% (active),90.5% (active)
Cc1cccc2cc3ccccc3cc12,29%,99% (active),95.3% (active),50%,99% (active),97% (active),43%,99% (active),85.9% (active),58%,99% (active),91.1% (active),68%,99% (active),95.7% (active),70% (active),99% (active),96.9% (active)
CCC[CH2][Sn]([F])([CH2]CCC)[O][Sn]([F])([CH2]CCC)[CH2]CCC,51%,98% (active),97.5% (active),46%,99% (active),98.9% (active),50%,98% (active),98.2% (active),34%,98% (active),98.3% (active),54%,96% (active),98.5% (active),48%,97% (active),98.2% (active)
CC[n+]1c(-c2ccccc2)c2cc(N)ccc2c2ccc(N)cc21,39% and 29%,91% (active) and 92% (active),81.6% (active) and 83.3% (active),7% and -18%,45% and 13%,3.7% and 3.85%,-4% and -13%,16% and 27%,23.3% and 32.1%,2% and -6%,27% and 40%,11.8% and 34.9%,-7% and -2%,27% and 24%,52.9% and 5.2%,-17% and -4%,25% and 20%,20.2% and 34.6%
O=[N+]([O-])c1ccc([Se]CCBr)c([N+](=O)[O-])c1,5%,36%,38.4%,1%,23%,41%,5%,95% (active),18.2%,2%,88% (active),15.8%,-2%,90% (active),30.2%,10%,96% (active),19.8%
[C-]#[O+].[C-]#[O+].[Ir].[O-]c1ccc2ccccc2c1N=Nc1ccccc1,-4%,-4%,74.5% (active),-11%,-11%,69.5%,15%,15%,62.1%,-2%,-2%,50.7%,-20%,-20%,55.1%,-18%,-18%,69.5%
CC(C)NCC(O)c1ccccc1Cl (centres undefined),3%,2%,5.4%,2%,-2%,-11.3%,0%,3%,-3.35%,0%,-2%,32.9%,-2%,-4%,-6.2%,8%,3%,14.1%
